Sampled rows, rich in hits. Any-hit rate of the full collection: about 2.4%.
GLS inhibitor – glutaminase GLS (human) inhibition. Potency, µM (top dose mostly 45.5 µM), most hits filed as inhibitors. 410,000 compounds, 0.21% hits. O94925. GLS enzymatic activity, qHTS titration
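hKGA in 45 mM KH2PO4 pH 8.2, 0.02% Tween-20 with pin-transferred compounds; 1 mM L-glutamine (stock) plus glutamate oxidase/HRP/Amplex Red coupling added. Fluorescence read initially and after 30 min at RT.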
APE1 inh-1 – inhibitors of human APE1 endonuclease. P27695. recombinant APE1, TAMRA/BHQ-2 abasic DNA cleavage fluorescence. Potency, µM (titrated, usually from 65.8 µM), hits mostly inhibitors. 350,000 compounds, 0.35% hits. AID 2517; note: nearly all actives have a fitted effect of over 55% in size
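Kinetic fluorescence read (525 ex/598 em nm, three reads 60 s apart) of AP-site incision; signal = third minus first read. Enzyme 0.75 nM, dual-labelled THF duplex 50 nM, compound preincubation 15 min RT.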
Pol kappa inh – inhibitors of human DNA polymerase kappa | Q9UBT6 | purified Pol kappa, fluorescent DNA synthesis assay, 10 min | Potency, µM (doses to about 107 µM), usual class: inhibitors | 400,000 compounds, 0.53% hits | AID 588579
Target sequence (Q9UBT6 whole entry, looked up): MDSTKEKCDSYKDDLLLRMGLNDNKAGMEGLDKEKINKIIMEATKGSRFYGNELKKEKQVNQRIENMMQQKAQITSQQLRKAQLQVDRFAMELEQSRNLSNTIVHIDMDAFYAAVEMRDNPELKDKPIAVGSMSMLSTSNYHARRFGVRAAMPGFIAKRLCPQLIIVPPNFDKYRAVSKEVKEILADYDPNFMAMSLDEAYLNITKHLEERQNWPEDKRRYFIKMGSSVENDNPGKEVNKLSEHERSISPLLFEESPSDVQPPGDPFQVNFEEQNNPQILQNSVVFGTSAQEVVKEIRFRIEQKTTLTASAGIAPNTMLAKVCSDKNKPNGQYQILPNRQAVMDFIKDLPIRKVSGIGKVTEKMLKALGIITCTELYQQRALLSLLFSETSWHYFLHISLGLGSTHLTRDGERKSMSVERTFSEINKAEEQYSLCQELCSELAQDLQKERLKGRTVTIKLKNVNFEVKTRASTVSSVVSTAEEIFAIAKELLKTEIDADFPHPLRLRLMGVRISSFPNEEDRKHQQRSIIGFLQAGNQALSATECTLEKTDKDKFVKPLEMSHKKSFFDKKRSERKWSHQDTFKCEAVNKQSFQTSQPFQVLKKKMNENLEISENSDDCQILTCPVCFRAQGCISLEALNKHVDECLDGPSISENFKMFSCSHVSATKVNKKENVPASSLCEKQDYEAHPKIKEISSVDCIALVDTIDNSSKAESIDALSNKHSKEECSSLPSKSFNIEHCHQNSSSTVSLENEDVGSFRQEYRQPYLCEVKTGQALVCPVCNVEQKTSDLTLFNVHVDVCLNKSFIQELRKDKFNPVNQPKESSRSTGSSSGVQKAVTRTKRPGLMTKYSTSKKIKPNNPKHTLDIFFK
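First, compounds were pin-transferred onto 10 nM Pol kappa. After 15 min at room temperature, substrate was added to 50 nM final. Fluorescence was then measured kinetically at 0 and 10 min.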
POLH inh – inhibitors of human DNA polymerase eta | Q9Y253 | Potency, µM (series often up to 114 µM), actives largely listed as inhibitors | recombinant Pol eta, fluorescent DNA replication assay | 390,000 compounds, 1.2% hits
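Fluorescent replication assay: 50 nM final substrate added after a 15 min room-temperature compound preincubation with 10 nM enzyme. Signal taken at 0 min and again at 10 min.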
POLB inh – DNA polymerase beta (human) inhibition. Pol beta primer extension/strand displacement, fluorescence kinetic. 340,000 compounds, 1.3% hits. Potency, µM (series often up to 114 µM), most hits filed as inhibitors
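Pol beta (10 nM) and compounds were preincubated 15 min at room temperature, then 50 nM substrate (final) started primer extension/strand displacement. Reads were taken at 0 and 10 min; concentration-response data were fitted to a four-parameter Hill equation.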
POLI inh – inhibitors of human DNA polymerase iota | Q9UNA4 | Pol iota fluorescent replication assay, 10 min | Potency, µM (titrated, usually from 115 µM), hits mostly inhibitors | 390,000 compounds, 1% hits
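Pol iota at 10 nM preincubated 15 min with compounds at room temperature; reaction started with fluorescent substrate, 50 nM final. Fluorescence read kinetically at 0 and 10 min; buffer-only wells as negative control.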
DNA dye displace – DNA dye displacement counter-screen activity; 480 compounds, 7% hits; DNA fluorescent dye displacement counterscreen, fluorescence; shares compounds with APE1 inh-1; Potency, µM (top dose mostly 28.5 µM), most hits filed as inhibitors;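 note: loss of thiazole orange fluorescence as the dye is displaced from duplex DNA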
Endo IV inh – counter-screen for APE1 inhibitors: inhibitors of E. coli endonuclease IV; Potency, µM (doses to about 27.1 µM), most hits filed as inhibitors; shares compounds with APE1 inh-1; AID 2565; E. coli Endo IV, fluorogenic AP-site DNA cleavage; 560 compounds, 4% hits
APE1 inh-2 – confirmation of inhibitors of human APE1 endonuclease. shares compounds with APE1 inh-1. purified APE1, fluorogenic abasic-site DNA cleavage. Potency, µM (series often up to 57.1 µM), hits mostly inhibitors. 750 compounds, 44% hits. AID 2572; note: nearly all actives have a fitted effect of over 30% in size
APE1 FP inh – compounds that displace a DNA probe from human APE1. shares compounds with APE1 inh-1. Potency, µM (series often up to 28.5 µM), actives largely listed as inhibitors. 480 compounds, 7% hits. AID 2573. APE1 binding to TAMRA-labelled double-stranded DNA, fluorescence polarization displacement
Each line names hits and unclear results; the compound was inactive in the other large screens (follow-up assays come after a bar, where shown). Calls come from the whole dose curve; as a rule, active = well fitted curve in the direction sought with a large enough effect; inconclusive = small, poorly fitted or top-dose-only effect, or another doubt; inactive = no such curve, though single readings can be large; an effect the other way counts as inactive or inconclusive.

O=C(COc1ccccc1C(=O)Nc1ccccc1)Nc1cccc(Br)c1	none (no result: GLS inhibitor, APE1 inh-1, POLH inh, POLB inh)
CC[n+]1ccc(/C=C2\Sc3ccccc3N2CCCS(=O)(=O)[O-])c2ccccc21	APE1 inh-1 inconclusive, Pol kappa inh inconclusive, POLB inh 11µM | APE1 inh-2 inconclusive
Cc1ccc(C(=O)c2ccc([N+](=O)[O-])cc2)cc1	none
CN1CCCC1CCNc1ccc2c(=O)c3ccccc3oc2c1 (stereo unspecified)	none
O=C(COC(=O)c1ccccc1O)NCC1COc2ccccc2O1 (stereo unspecified)	none (no result: POLB inh)
Nc1nc(Nc2ccccc2)nc2ccccc12	none
Cc1noc(NS(=O)(=O)c2ccc(NC(=O)C(Cl)(Cl)Cl)cc2)c1C	none
COc1ccc(N2CCN(c3oc(COc4ccc(Cl)cc4Cl)nc3C#N)CC2)cc1	none
Cc1ccc(C(=O)N(Cc2ccco2)c2ccccn2)cc1	none (no result: APE1 inh-1)
COc1cccc(/C=N/Nc2ccc(S(=O)(=O)O)cc2)c1O	APE1 inh-1 25µM, POLB inh 13µM | DNA dye displace inconclusive | Endo IV inh inactive | APE1 inh-2 inconclusive | APE1 FP inh inactive
OCC1(Cc2ccc(Cl)cc2)CCN(Cc2ccc(F)c(F)c2)CC1	POLI inh inconclusive
O=C(COC(=O)c1c(F)cccc1F)Nc1ccc2[nH]c(=O)[nH]c2c1	POLH inh inconclusive, POLB inh inconclusive
Cn1cc(C2=C(c3ccc(Cl)cc3Cl)C(=O)NC2=O)c2ccccc21	APE1 inh-1 inconclusive, POLH inh inconclusive, POLB inh inconclusive, POLI inh inconclusive | Endo IV inh inactive | APE1 inh-2 25µM
CN(C)S(=O)(=O)c1cccc(NC(=O)c2cccc(S(=O)(=O)N3CCCCCC3)c2)c1	none (no result: POLB inh)
C=CCOc1ccc(-c2nc3c(c(=O)[nH]c(=O)n3CCCC)n2C)cc1OC	none
C=C1c2c(Cl)ccc(O)c2C(O)=C2C(=O)[C@]3(O)C(O)=C(C(N)=O)C(=O)C(N(C)C)C3C(O)C12 (stereo partly specified)	APE1 inh-1 inconclusive, Pol kappa inh 1.6µM (no result: GLS inhibitor, POLH inh, POLB inh, POLI inh) | DNA dye displace inconclusive | Endo IV inh inactive | APE1 inh-2 inactive | APE1 FP inh inconclusive
COc1ccc(-c2coc3cc(O)ccc3c2=O)cc1O	APE1 inh-1 inconclusive, Pol kappa inh inconclusive, POLB inh 25µM, POLI inh inconclusive | DNA dye displace inactive | Endo IV inh inactive | APE1 inh-2 inactive | APE1 FP inh inactive
Nc1c(S(=O)(=O)O)cc(Nc2ccc(Nc3nc(Cl)nc(Nc4ccc(S(=O)(=O)O)cc4)n3)c(S(=O)(=O)O)c2)c2c1C(=O)c1ccccc1C2=O	APE1 inh-1 0.63µM, Pol kappa inh 2.7µM, POLH inh 0.63µM, POLB inh 1.1µM, POLI inh 1.6µM (no result: GLS inhibitor) | Endo IV inh 10µM | APE1 inh-2 0.71µM
Cc1c(C(=O)NC(c2ccccn2)C(F)(F)F)oc2c(F)cccc12 (stereo unspecified)	none
CSc1nc(NCCOCCO)c2sc3nc(-c4ccco4)c4c(c3c2n1)CCC4	APE1 inh-1 32µM, POLB inh 3.5µM | DNA dye displace 13µM | Endo IV inh inactive | APE1 inh-2 13µM | APE1 FP inh inactive
CN(C)c1nc(N)nc(CSc2ncc(Cl)cc2Cl)n1	POLB inh inconclusive
Oc1ccccc1/C=N/Nc1nn[nH]n1	none
O=[N+]([O-])c1ccc(Nc2nc(Cl)nc(NCCO)n2)cc1	none
O=C(CN(CCc1ccccc1)S(=O)(=O)c1ccccc1)NCc1ccc(Cl)cc1	none (no result: APE1 inh-1)
CCCC(=O)NC(=S)Nc1cccc2c(O)cccc12	none
COC(=O)C1CC23C=CCN4CCC5(c6ccccc6NC15C2C)C43 (stereo unspecified)	none
COc1cccc(N2CCN(S(=O)(=O)c3ccc4c(c3)NC(=O)C(C)C(=O)N4)CC2)c1 (stereo unspecified)	none
Cn1cnnc1SCC(=O)Nc1nc(-c2ccccc2)cs1	APE1 inh-1 inconclusive, POLB inh 16µM | DNA dye displace inactive | Endo IV inh inactive | APE1 inh-2 inconclusive | APE1 FP inh inactive
COc1ccc(NC(=O)C(CCSC)NC(N)=O)cc1NS(=O)(=O)c1ccc(F)cc1 (stereo unspecified)	APE1 inh-1 inconclusive
CCc1c(C)nc2ccc(Br)cc2c1Cl	none
O=C1/C(=C/c2cccnc2)CC/C1=C\c1cccnc1	none
Cn1nc([N+](=O)[O-])nc1S(C)(=O)=O	APE1 inh-1 inconclusive, Pol kappa inh inconclusive, POLB inh 89µM, POLI inh inconclusive | DNA dye displace inactive | Endo IV inh inactive | APE1 inh-2 inconclusive | APE1 FP inh inactive
O=[N+]([O-])c1cccc2c[nH]nc12	APE1 inh-1 6.3µM, Pol kappa inh 13µM (no result: GLS inhibitor, POLH inh, POLB inh, POLI inh) | Endo IV inh inactive | APE1 inh-2 13µM
CN(C)/C=C1/C(=O)N(c2ccc([N+](=O)[O-])cc2)N=C1c1ccccc1	APE1 inh-1 inconclusive (no result: GLS inhibitor, Pol kappa inh, POLH inh, POLI inh)
COc1cc(OC)c2c(-c3ccccc3)cc(=O)oc2c1C(CC(=O)N1CCN(c2ccccc2)CC1)c1ccc2c(c1)OCO2 (stereo unspecified)	APE1 inh-1 inconclusive, POLB inh 50µM (no result: GLS inhibitor, Pol kappa inh, POLH inh, POLI inh) | DNA dye displace inactive | Endo IV inh inactive | APE1 inh-2 13µM | APE1 FP inh inactive

Compound activity (PubChem)
